Laboratory results: PubChem BioAssay (NCI)
Compounds without any hit were thinned out: in the full panel of roughly 79,000, 15% have a hit. Rule as the data show it: active = growth inhibition above about 70%; inactive = the rest.

How the values were obtained:
[1] = NCI Yeast Anticancer Drug Screen. Data for the rad50 strain (AID 155);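 also: 0% = growth of vehicle-only cultures of the same strain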; conditions: S. cerevisiae rad50 strain growth inhibition; at 50.0 µM; stronger effect = higher value
How it was run: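 DNA repair mutant yeast, compound exposure, growth read-out; inhibition is taken relative to vehicle.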

[2] = NCI Yeast Anticancer Drug Screen. Data for the mec2-1 strain (AID 157); conditions: S. cerevisiae mec2-1 strain, at 50.0 µM, stronger effect = higher value
How it was run: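 mec2-1 yeast strain, carrying an alteration in DNA damage repair or cell cycle control, was exposed to compounds; growth inhibition was measured relative to vehicle-treated controls.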

[3] = NCI Yeast Anticancer Drug Screen. Data for the sgs1 mgt1 strain (AID 161);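 also: 0% = growth of cultures given vehicle only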; conditions: S. cerevisiae sgs1 mgt1 strain, at 50.0 µM, stronger effect = higher value
How it was run: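 Compounds are added to genetically altered yeast, and growth is compared with cultures given vehicle alone to give percent inhibition.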

[4] = NCI Yeast Anticancer Drug Screen. Data for the cln2 rad14 strain (AID 165);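 also: 0% = growth equal to vehicle treated cultures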; conditions: S. cerevisiae cln2 rad14 strain, at 50.0 µM, stronger effect = higher value
How it was run: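 Yeast carrying cln2 and rad14 alterations (cell cycle control and DNA damage repair) were exposed to compounds. Growth inhibition was measured against vehicle-treated controls.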

[5] = NCI Yeast Anticancer Drug Screen. Data for the bub3 strain (AID 167); conditions: S. cerevisiae bub3 mutant strain, at 50.0 µM, stronger effect = higher value
How it was run: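 In this screen, a yeast mutant lacking normal mitotic checkpoint function is challenged with compound. Relative growth versus vehicle gives the inhibition value.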

[6] = NCI Yeast Anticancer Drug Screen. Data for the mlh1 rad18 strain (AID 175); conditions: S. cerevisiae mlh1 rad18 strain growth inhibition; at 50.0 µM; stronger effect = higher value
How it was run: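 Growth inhibition of the yeast strain was measured after compound exposure and expressed relative to vehicle-treated controls. The strain carries defined defects in DNA damage repair.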

Measured: growth inhibition

O=C(O)CCCC(=O)c1ccccc1
inactive: [1] 5% | [2] -8.65% | [3] 4.85% | [4] -9.05% | [5] -5.9% | [6] 20.1%

COc1ccc2[nH]c(-c3cccc(N(C)C)c3)cc(=O)c2c1
inactive: [1] -26.1% | [2] -8.1% | [3] -12.5% | [4] -3.95% | [5] -26% | [6] -70.6%

CC1=C[C@@H]2[C@@H](CC(CO)=C[C@H]3[C@@H]4C(C)(C)[C@]4(OCC(C)C)[C@H](OCC(C)C)[C@@H](C)[C@]23O)C1=O
inactive: [1] -13.7% | [2] -14.2% | [3] -55.5% | [4] -0.1% | [5] -69.2% | [6] -13.9%

CC(CC(=O)O)C1(C)C2CCCCC2C2CCCCC21 (stereo unspecified)
inactive: [1] -6.2% | [2] -9.6% | [3] 5.75% | [4] -13.3% | [5] -4.15% | [6] -2.8%

CCN(CC)c1ccc(C)cc1Cl
inactive: [1] -5.7% | [2] 7.5% | [3] -12.2% | [4] -16.8% | [5] 7.05% | [6] 5.55%

CC(=O)OCC1OC(OC(C)=O)C(NC(=O)CN(Cc2ccccc2)S(C)(=O)=O)C(OC(C)=O)C1OC(C)=O (stereo unspecified)
inactive: [1] -8.6% | [2] 13.9% | [3] -16.1% | [4] -1.65% | [5] 0.35% | [6] -4.05%

CC(=O)c1cc(Cl)ccc1Cl
inactive: [1] 23.9% | [2] -6.2% | [3] -0.8% | [4] 33% | [5] -3.05% | [6] 26.1%

Nc1ccc(-c2ccc(Nc3cc(S(=O)(=O)O)c(N)c4c3C(=O)c3ccccc3C4=O)cc2)c(S(=O)(=O)O)c1
inactive: [1] -23.9% | [2] 14.8% | [3] -32.5% | [4] 8.45% | [5] -38.1% | [6] -9.05%

COc1cc2c(cc1OC)C(C(c1ccccc1)c1ccccc1)N(C)CC2 (stereo unspecified)
inactive: [1] 9.9% | [2] 9.25% | [3] -16.7% | [4] 20.6% | [5] 3.25% | [6] 20.6%

Nc1nc2c(c(=O)[nH]1)CN(CCCN1CCOCC1)CN2
inactive: [1] -36.2% | [2] -26.1% | [3] -19.1% | [4] 68% | [5] -30% | [6] 0%

COc1ccc(/C=C2/C(=O)N(c3ccccc3)N=C2C)cc1
inactive: [1] 22.2% | [2] -2.2% | [3] 17.3% | [4] 0.4% | [5] 16.7% | [6] 22.1%

CC(=O)Oc1cc2oc([O-])c[n+]2c2ccccc12
inactive: [1] 28.6% | [2] 14.2% | [3] 22.7% | [4] 5.45% | [5] 12.6% | [6] 0.95%

COC(=O)N1C(c2ccccc2)C=CC(c2ccccc2)N1C(=O)OC (stereo unspecified)
inactive: [1] 12.7% | [2] 11.2% | [3] 10.2% | [4] 4.3% | [5] 17% | [6] 18.2%

COc1ccc2c(c1)Cc1cc(N=[N+]([O-])c3ccc4c(c3)Cc3cc(OC)ccc3-4)ccc1-2
inactive: [1] 8.65% | [2] 1.35% | [3] -17.9% | [4] -80% | [5] 47.5% | [6] 9.85%

O=C(O)C1OCOC2C(CO)OCOC12 (stereo unspecified)
inactive: [1] 11.8% | [2] -5.35% | [3] 17% | [4] -29.9% | [5] -3.6% | [6] 11.1%

COc1cc(/C=C/C(=O)O)cc(OC)c1OC
inactive: [1] -4.95% | [2] -2.1% | [3] 12.9% | [4] 6.1% | [5] 11.2% | [6] 10.7%

O=C(COC(=O)c1ccccc1)c1ccc(-c2ccccc2)cc1
inactive: [1] -3.25% | [2] 16.3% | [3] 11.8% | [4] 30.4% | [5] 14.2% | [6] 11.7%

c1coc(C2OCCO2)c1
inactive: [1] -24.1% | [2] -31.6% | [3] -26.6% | [4] 6.75% | [5] -21.8% | [6] -3.1%

Nc1ccc(N(C(=O)c2ccccc2)C(=O)c2ccccc2)c(-c2ccccc2)c1
inactive: [1] 19.9% | [2] 8.95% | [3] 6.15% | [4] 3.35% | [5] 11.1% | [6] 22.9%

Nc1ncnc2c1ncn2C1CCN(CCO)C1=O (stereo unspecified)
inactive: [1] -5.55% | [2] -5.55% | [3] -29.1% | [4] -17.4% | [5] -5.2% | [6] -14.8%

CCOc1ccc(N=C2NC(=O)C(CC(=O)Nc3ccc(Cl)cc3Cl)S2)cc1 (stereo unspecified)
inactive: [1] 15% | [2] 15.3% | [3] -7.4% | [4] -51.9% | [5] -6% | [6] 27.2%

C=C(C)CN(CC(=C)C)c1nc(N)nc(N)n1
inactive: [1] -35.2% | [2] -2.95% | [3] -21.9% | [4] -43.5% | [5] -2.1% | [6] -13.1%

O=C(Oc1ccn(C2OC(CO)C(O)C2O)c(=O)c1)C12CC3CC(CC(C3)C1)C2 (stereo unspecified)
inactive: [1] 36.1% | [2] 11.6% | [3] 25.2% | [4] 25.4% | [5] 0.95% | [6] 36.2%

Nc1ccc(Cl)c(Cl)c1Cl
inactive: [1] 40.5% | [2] -6.2% | [3] 52% | [4] 31% | [5] 43.3% | [6] 35.7%

FC(F)(F)c1ccc(Cl)c(N=C=S)c1
inactive: [1] -26.1% | [2] -9.15% | [3] 31.4% | [4] -108% | [5] -21.8% | [6] -4.7%

CCOC(=O)/N=c1/nc2ccn(C)c2c(NC(=O)OCC)s1
inactive: [1] 15.1% | [2] -3.5% | [3] -5% | [4] 11% | [5] 7.9% | [6] -15.8%

NC1=Nc2ncccc2C(=O)NN1
inactive: [1] -17.4% | [2] 19.5% | [3] 8.1% | [4] 17.8% | [5] 12.7% | [6] 24.8%

CC(C)NC(=O)OCc1c(COC(=O)NC(C)C)c2n(c1-c1ccc(Cl)c(Cl)c1)CCS2(=O)=O
inactive: [1] -0.5% | [2] 2.2% | [3] 4.5% | [4] -36.1% | [5] -1.95% | [6] 8.15%

CCCSc1nc2c(=O)n(C)c(=O)[nH]c2n1C
inactive: [1] -10.2% | [2] -1.8% | [3] -6.95% | [4] -36.3% | [5] -12.2% | [6] -3.55%

CN(C)OC(=O)Nc1cccc([N+](=O)[O-])c1
inactive: [1] 19.1% | [2] 13.3% | [3] 14.1% | [4] -82.8% | [5] 4.8% | [6] -2.6%

COC(=O)Cc1ccccc1C(c1ccccc1)c1ccccc1
inactive: [1] -1.85% | [2] -0.4% | [3] 9.7% | [4] 6.7% | [5] 13.8% | [6] -0.65%

O=C(Nc1ccccc1[N+](=O)[O-])C(=O)Nc1ccccc1[N+](=O)[O-]
inactive: [1] -7.55% | [2] 5.9% | [3] -2.95% | [4] -22.5% | [5] -0.9% | [6] -0.25%

CCCCCCCC(=O)Oc1cccc(C)c1
inactive: [1] -0.9% | [2] -3.3% | [3] -8.6% | [4] -10.3% | [5] -7.35% | [6] 2.2%

O=[N+]([O-])c1ccc(-c2nnn(C3CC3)c2N2CCCCC2)cc1
inactive: [1] -7.85% | [2] -5.6% | [3] -3.4% | [4] -0.5% | [5] -4.35% | [6] 5.15%

N#CC1=C(S)N(C2OC(CO)C(O)C(O)C2O)C(c2ccccc2)=CC1c1ccco1 (stereo unspecified)
inactive: [1] 36.1% | [2] 13% | [3] 4.85% | [4] -12.4% | [5] -3% | [6] 27.6%

Cc1ccc(NC(=O)OCC(F)(F)F)cc1NC(=O)OCC(F)(F)F
inactive: [1] 1.9% | [2] 29.3% | [3] 26.1% | [4] -0.9% | [5] 16.8% | [6] 1.95%
